Rows were chosen to be rich in hits. Some 7.2% of all compounds tested hit in one or more screens of this group.
Mot1-301 SUMO – inhibitors of SUMOylation pathway: yeast Mot1-301 growth rescue; S. cerevisiae Mot1-301 growth rescue, ATP luminescence, 38.5C; percent above DMSO median, 100 means doubled; growth rescue, % at 18.8 µM; 320,000 tested, 1% active; AID 2716;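 active = every valid replicate shows activation above 250% relative to neutral control wells; inactive = the rest, any valid replicate at or below 250%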;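 also: OY570 slx delta 5 strain wells were the positive control but not used for scaling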
ALR H2O2 inh – inhibitors of human sulfhydryl oxidase ALR | P55789 | purified ALR, DTT oxidation, H2O2 HRP-luminol luminescence | inhibition, % (concentration not given with the values) | 290,000 tested, 3.8% active | AID 485317;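 active = mean replicate inhibition above about 79%, with every replicate also reaching it, limit read from the data; inconclusive = only one of the two criteria met; inactive = mean below limit and not every replicate reaching it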
Bfl-1 A1 inh – inhibitors of the anti-apoptotic protein A1, read as caspase activation | MEF A1-2A-BIM cells, Caspase-Glo 3/7 luminescence, 3 h; percent of clofoctol response, vehicle zero | caspase activation, % (test concentration not listed) | 330,000 tested, 0.066% active;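 active = over half of replicate activation scores above 10%, or exactly half above 10 with the replicate mean above 10; inconclusive = replicate mean below 10 yet half the replicates above 10; inactive = over half of replicates below 10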
VLA-4 inh – inhibition in a human VLA-4 binding assay; P13612; VLA-4 expressing cells, ligand binding flow cytometry; inhibition, % (about 7 µM as worked out from the volumes in the protocol); 330,000 tested, 0.2% active; AID 2557; in the data active = inhibition above about 50%
Efflux pump inh – inhibitors of Candida antifungal efflux pumps expressed in yeast; inhibition, % at 10 µM; 330,000 tested, 0.44% active; S. cerevisiae Candida pump triplex, Nile Red efflux;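 active = plate passing quality check with inhibition over a set limit, or well fluorescence over plate mean plus 4 SD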;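 also: Nile Red retained in pooled yeast measured as flow cytometry median fluorescence; 0% = buffer negative control and 100% = Enniatin B positive control; higher means more Nile Red kept so more efflux inhibition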
AHR act – activators of human aryl hydrocarbon receptor. AHR-responsive luciferase reporter cells, luminescence. P35869. activation, % at 5 µM. 320,000 tested, 2.5% active. AID 2796; in the data active = activation above about 47%;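 also: 0% = vehicle wells and 100% = reference agonist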
Target sequence (P35869 whole entry, looked up): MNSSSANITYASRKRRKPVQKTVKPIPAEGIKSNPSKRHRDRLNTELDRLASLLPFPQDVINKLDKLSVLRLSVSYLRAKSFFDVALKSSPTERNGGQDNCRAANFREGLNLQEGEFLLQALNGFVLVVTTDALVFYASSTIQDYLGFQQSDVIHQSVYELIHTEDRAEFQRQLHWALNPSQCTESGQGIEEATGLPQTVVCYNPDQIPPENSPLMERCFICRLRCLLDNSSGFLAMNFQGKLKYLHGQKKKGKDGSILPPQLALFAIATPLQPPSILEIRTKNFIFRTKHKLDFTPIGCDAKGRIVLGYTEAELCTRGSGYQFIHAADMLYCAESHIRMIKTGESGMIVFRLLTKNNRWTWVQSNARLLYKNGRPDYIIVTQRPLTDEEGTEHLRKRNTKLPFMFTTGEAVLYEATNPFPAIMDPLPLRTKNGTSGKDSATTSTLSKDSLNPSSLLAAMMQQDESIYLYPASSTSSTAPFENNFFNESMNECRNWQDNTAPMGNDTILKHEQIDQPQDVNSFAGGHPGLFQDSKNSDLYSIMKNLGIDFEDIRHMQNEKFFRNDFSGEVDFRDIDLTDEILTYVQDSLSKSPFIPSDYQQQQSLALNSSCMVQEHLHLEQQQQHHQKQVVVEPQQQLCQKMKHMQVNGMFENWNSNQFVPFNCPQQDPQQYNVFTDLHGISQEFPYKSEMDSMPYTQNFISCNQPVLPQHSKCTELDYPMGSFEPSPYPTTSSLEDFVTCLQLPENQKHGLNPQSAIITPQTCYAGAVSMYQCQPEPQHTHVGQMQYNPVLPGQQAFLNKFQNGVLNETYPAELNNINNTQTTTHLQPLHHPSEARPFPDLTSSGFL
Numbers without * were called inactive; u = inconclusive; x = not tested or not shown.

SMILES	Mot1-301 SUMO	ALR H2O2 inh	Bfl-1 A1 inh	VLA-4 inh	Efflux pump inh	AHR act
Clc1ccc(SCCCCN2CCNCC2)cc1	68.4	-4.2	-0.7	7.3	0.1	0.8
CCOC(=O)CSCC(=O)Nc1cc(C)ccc1C	-14.8	98.1*	-1.1	-9.2	-0.1	6.4
O=C(NC(Cc1ccccc1)C(=O)O)/C(=C/c1ccc([N+](=O)[O-])cc1)NC(=O)c1ccccc1 (stereo not given)	38.6	96.2*	-0.8	-6.3	-0.1	35.0
O=C(CSC1=NCCS1)Nc1ccc2ccccc2c1	111.0	98.5*	-0.6	14.5	0.1	-2.0
CCc1cc(C(=O)Cc2nc3ccccc3[nH]2)c(O)cc1O	2.0	4.1	0.1	5.6	-0.2	36.9
O=C(CN1CCN(c2ccc(O)cc2)CC1)NCC(=O)Nc1ccc(F)c(F)c1F	-17.1	92.5*	-0.3	-5.4	-0.1	-1.3
Cn1c(C(C#N)C(=O)c2ccco2)nc2ccccc21 (stereo not given)	73.5	-7.4	-0.5	4.8	0.0	76.8*
CC(C)c1nnc(NC(=O)CCC(=O)NC2CC2)s1	-11.9	-5.5	1.0	1.8	-0.2	4.2
O=C(Nc1ccc2nc(-c3cccnc3)[nH]c2c1)c1ccccc1F	x	-3.7	-0.3	1.1	0.5	-19.3
COCCOCCOCCC(=O)NC1CC2CCC1(C)C2(C)C (stereo not given)	11.2	-1.0	1.5	3.7	-0.4	-0.5
C/C(=N/NC(=O)CSc1nc2ccccc2s1)c1ccncc1	-2.3	5.8	0.1	-0.2	-0.1	40.5
CN1CCC(=O)N(CCOc2ccccc2)CC1	8.8	-11.8	-0.1	2.0	0.1	1.1
CC1=NN(C(N)=S)C(=O)C1N=Nc1cccc(C)c1 (stereo not given)	-7.2	23.4	-6.1	4.2	0.0	64.2*
CC(C)C1C(=O)CC(c2ccccc2)NC1c1ccccc1 (stereo not given)	14.5	-21.9	-0.2	8.7	0.1	-2.5
CC(C)C[C@@H](CO)N1CCN(Cc2ccc(Br)cc2)CCC1=O	5.6	x	0.7	15.7	0.0	4.2
Cn1cc(C(=O)N/N=C/c2cccs2)c2ccccc21	-0.7	-4.2	-1.2	-20.7	0.1	108.7*
COc1ccc2cc(CN(Cc3ccco3)Cc3nnnn3C3CCCCC3)c(=O)[nH]c2c1	-12.8	0.1	0.7	-5.2	-0.1	-1.0
Oc1ccc(Cl)cc1C1=NNC(c2ccc(Cl)cc2)C1 (stereo not given)	-7.7	-0.2	0.2	10.0	-0.1	76.9*
CCOC(=O)c1ccc(NC2c3ccccc3C(=O)N2c2cccnc2)cc1 (stereo not given)	0.6	-3.0	0.0	-9.8	-0.2	7.7
CCc1cc(=O)oc2cc(C)cc(OCC(=O)NCc3ccncc3)c12	3.0	-3.6	-0.2	1.0	0.1	74.9*
CCn1ncc(CN2CCN(Cc3ccc(OC)c(C)c3C)C(CCO)C2)c1C (stereo not given)	405.9	-4.2	0.3	5.3	-0.1	2.7
COc1cccc(NC(=O)c2cc3cccc(OC)c3o/c2=N\O)c1	-9.1	51.6	-5.6	-13.9	-0.1	62.9*
CC(=O)OCC(CCn1cnc2cnc(N)nc21)COC(C)=O	-5.1	-13.9	2.6	0.9	-0.2	-1.3
CC(=O)NC(Cc1c[nH]c2ccccc12)C(=O)NCCc1ccccn1 (stereo not given)	-16.2	1.5	-0.6	22.6	0.3	3.2
N#C/C(=C\c1ccc(N2CCOCC2)o1)C(=O)NC1CCCCC1	28.6	79.2*	-0.5	-10.7	-0.1	-5.8
SMILES	Mot1-301 SUMO	ALR H2O2 inh	Bfl-1 A1 inh	VLA-4 inh	Efflux pump inh	AHR act
COc1cc(/C=C2/C(=O)N(c3cccc(Br)c3)N=C2C)cc(OC)c1O	201.2	92.1*	-0.6	-20.9	0.1	0.3
O=C(c1ccc(S(=O)(=O)Cc2ccccc2F)c([N+](=O)[O-])c1)N1CCCC1	-6.7	4.3	0.1	-7.9	-0.2	0.5
COc1ccccc1Nc1nc2c(C)cccc2cc1C#N	-16.7	-1.9	1.4	-5.6	0.1	4.2
Cc1ccc(NC(=O)CSc2nncs2)cc1Cl	24.9	98.9*	0.5	-7.5	0.1	0.0
CCOC(=O)N1CCN(C(=O)c2cccn3c(=O)c4cc(Cl)ccc4nc23)CC1	72.3	-1.5	0.1	4.2	0.0	90.9*
CC(=O)Nc1cc2nn(-c3ccccc3)nc2cc1C	-8.6	-7.2	-6.7	8.9	-0.1	55.4*
NC(=O)c1cc(N)ccc1N1CCCC1	4.4	82.8*	-1.2	-10.7	-0.1	4.9
N#Cc1c(/N=C/c2cccs2)sc2c1CCCCC2	-18.0	94.8*	-14.3	10.1	0.1	0.4
O=C(COC(=O)CNC(=O)c1ccc(Cl)cc1)Nc1ccc2c(c1)OCCO2	-21.1	-1.5	0.7	9.4	0.1	0.1
CCOc1nc(Nc2ccc(OC)cc2)nc(N2CCOCC2)n1	-17.5	-10.1	0.4	2.7	0.0	23.6
O=C(CCNC(=O)c1ccc(Br)cc1)Nc1ccc(S(=O)(=O)N2CCOCC2)cc1	6.3	x	0.0	12.3	0.4	1.7
Cc1ccc(C(=O)Nc2nc3ccccc3s2)s1	-5.2	x	-0.1	-11.7	-0.5	78.8*
CC(=O)Nc1ccc(SCC(=O)c2cc(C)n(-c3ccccc3F)c2C)cc1	35.9	98.4*	0.0	22.3	0.0	-3.0
CCOc1cccc(C(=O)Nc2cccc(-c3nnc(-c4ccccc4)o3)c2)c1	6.4	-1.0	-0.4	-5.0	0.0	-0.2
CCOc1ccc(CC(=O)Nc2nccs2)cc1OCC	-16.3	-2.1	-1.0	-3.2	0.0	3.1
CN(Cc1cn(C)nc1-c1ccccc1F)Cc1nccn1C	26.7	-1.4	0.7	2.6	-0.1	0.4
CCOc1ccc(C(=O)Nc2nnc(C)s2)cc1OCC	-9.5	-3.9	0.0	-9.4	-0.1	49.6*
COc1ccccc1Nc1nc(NCCC(C)C)nc(N)c1[N+](=O)[O-]	12.3	-4.4	1.0	-4.6	-0.1	48.9*
O=C(CCS(=O)(=O)c1ccccc1)Nc1ccc(-c2nc3ccccc3s2)cc1	145.7	-2.8	-7.5	4.5	0.1	7.2
Cc1oc2c(O)c(O)ccc2c(=O)c1-c1cnn(-c2ccccc2)c1	-0.9	99.7*	0.0	-16.7	-0.1	-3.8
Cc1cc(C)cc(N(CCC#N)C(=O)CSc2nc3ccccc3c(=O)[nH]2)c1	-7.4	-1.0	0.8	-2.1	0.0	0.8
Cc1ccc(-c2nc3ccccc3c(C(=O)NCc3cccs3)c2C)cc1	148.2	-10.1	0.2	-5.4	0.0	22.8
CC(=O)Nc1ccc2nc(NC(=O)c3ccc([N+](=O)[O-])o3)sc2c1	70.6	-10.0	-5.7	-2.2	0.2	57.6*
